Active and inactive are the calls of the source.
Experiment: growth of efflux-deficient E. coli DRC39 – strain DRC39, OD650, 48 h, E. coli filamentation inducers, primary screen (AID 1179);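 further: screen aims at cell division blockers that make cells filament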
Conditions: E. coli DRC39 delta-acrAB growth, higher = more signal, called active from +8 up or from −8 down

z-score, inactive:
C=C(COC)/C(=C/C[C@H](OC(C)=O)c1ccccc1OCCO)c1cc(C(=O)OC)ccc1OC -0.653
C=C(CCCC)/C(=C/C[C@H](OC(=O)c1ccncc1)c1cccc(OCCO)c1)c1cnc2ccccc2c1 -0.635
C=C(COC)C(=O)CC[C@@H](OC(C)=O)c1ccccc1OCCO -0.061
COc1ccc(C(O)C2C=CC3C(=O)N(c4ccccc4)C(=O)C3N2Nc2ccc(C#N)cc2)cc1OCc1ccccc1 (configuration not stated) -0.0725
CCOC(=O)C1=CC[C@@H](c2ccc(OC)cc2)N(S(=O)(=O)c2ccc(C)cc2)[C@H]1c1ccc(C)cc1 -0.148
C=C(CCCC)/C(=C/C[C@H](OC(C)=O)c1cccc(OCCO)c1)c1cnc2ccccc2c1 0.211
CC(=O)OCC1C2CC[C@H]3C(OCc4ccc(F)cc4C(F)(F)F)OC[C@]4(C)[C@H]3C2=C(CN4C(=O)OC(C)(C)C)[C@H](C)C1COC(C)=O (some centres not stated) -0.748
CC(C)(C)OC(=O)CC[C@]1(C(=O)NCC(O)CO)N=C(c2ccc(OCCCO)cc2)O[C@H]1c1ccccc1N=[N+]=[N-] (some centres not stated) 0.0611
COC(=O)[C@@]1(Cc2ccc(F)cc2)[C@H]2c3cc(C(=O)N(C)C)n(CCc4ccc(O)c(O)c4)c3C[C@H]2CN1C(=O)c1ccccc1 0.157
CC[C@@H]1C=C(C(=O)O)[C@H](c2ccc(OC)cc2)N1S(=O)(=O)c1ccc(C)cc1 -0.521
COC(=O)[C@@]1(Cc2ccccc2)N=C(c2ccc(OCCCO)cc2)O[C@H]1c1ccccc1CN=[N+]=[N-] 0.93
COc1ccc(C(=O)Nc2cccc(CN3C(=O)[C@@]4(O[C@@H](CC(=O)N5CCC[C@H]5CO)[C@H]([Si](C)(C)c5ccc(OC)cc5)[C@H]4C)c4ccccc43)c2)cc1 0.274
CC(=O)c1ccc(C(O)C2C=CC3C(=O)N(c4ccccc4)C(=O)C3N2Nc2ccc(C(C)C)cc2)cc1 (configuration not stated) 0.463
COc1ccccc1CN1C(=O)c2ccccc2[C@](Cc2ccccc2I)(C(=O)NCC(C)C)[C@@H]1c1ccc(CO)cc1 1.29
C=CCNC(=O)[C@H]1[C@@H]2C(=O)O[C@@H](c3ccccc3)[C@@H](c3ccccc3)N2[C@@H](c2ccc(OCCO)cc2)[C@]12C(=O)Nc1ccc(C#CC3(O)CCCCCC3)cc12 0.988
[N-]=[N+]=Nc1ccccc1C[C@@]1(C(=O)NCC(O)CO)N=C(c2ccc(OCCCO)cc2)O[C@@H]1c1ccccc1 (some centres not stated) -0.0622
CCOC(=O)c1cn(C[C@H](Cc2ccccc2)NC(=O)N[C@H](CO)CCc2oc(C(C)=O)c(C(=O)OC)c2C(=O)OC)nn1 -0.356
Cc1ccc(S[C@]2(C(=O)NCCCN(C)C)CC(=O)N(Cc3ccccc3C(F)(F)F)[C@@H]2c2ccc(CO)cc2I)cc1 -0.65
COCCOC(=O)N1C(=O)[C@@]2(c3cc(C#CCNC(N)=O)ccc31)[C@H](C(=O)Nc1nc3ccccc3s1)[C@H]1C(=O)O[C@H](c3ccccc3)[C@H](c3ccccc3)N1[C@@H]2c1ccccc1OCCO 1.14
Cc1ccc(S[C@]2(C(=O)NC3CC3)CC(=O)N(C(C)C)[C@@H]2c2ccc(CO)cc2I)cc1 0.617
COc1cc(CO)cc(I)c1O[C@H]1C=C(C(=O)NCCO)C[C@@H]2O[C@H]12 -0.475
CC(=O)NCCCC[C@@H]1NC(=O)[C@H]2C[C@@H](C(=O)NCCCCCCNC(=O)CS)[C@@H](c3cccc(OCCO)c3)N2C1=O -0.264
C=CC[C@@]1(C(=O)OC)N=C(c2ccc(OCCCO)cc2)O[C@@H]1c1ccccc1N=[N+]=[N-] -1.05
CCC(CC)C(O)C1C=CC2C(=O)N(c3ccccc3)C(=O)C2N1Nc1ccccc1F (configuration not stated) 0.164
CN1C(=O)C2C(C1=O)C1C=C(CCCO)C2C(C2CC2)N1Cc1cccc(OC(F)(F)F)c1 (configuration not stated) -0.377
C=C(CCCC)C(=O)CC[C@H](OC(=O)c1ccccc1-c1ccccc1C(=O)O)c1ccc(OCCO)cc1 -0.636
COC(=O)[C@@]1(Cc2ccc(F)cc2)[C@H]2c3cc(C(=O)N(C)C)n(C)c3C[C@H]2CN1C(=O)c1ccccc1 -0.705

Reference: PubChem BioAssay
